Data published in the supplement of paper PMC7858590.
Where “and” joins values, the source holds several entries; their conditions need not be identical. Identical values can stand only once.

Tested on: human monocyte-derived macrophages (polarized)
Test: cell shape (eccentricity) Z-score vs DMSO control; higher = more elongated, M2-like morphology
Details: 5 µM; 24 h; macrophage state: M1-polarized (IFNg + TNFa), cytokines present during treatment
Experimental: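 Primary-screen hits were rescreened on polarized hMDMs with the differentiating cytokines (IL-4 + IL-13 or IFNg + TNFa) kept in the medium during treatment with compound at 5 uM for 24 h. The eccentricity Z-score vs DMSO wells is averaged over experiments.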

Compound	cell shape (Z-score)
CN(C)C(=O)n1nnnc1Cc1ccc(-c2ccccc2)cc1	10.3
c1cc(-c2cnn3cc(-c4ccc(OCCN5CCCCC5)cc4)cnc23)ccn1	1.96
CN1CCN(CCOc2cc(OC3CCOCC3)c3c(Nc4c(Cl)ccc5c4OCO5)ncnc3c2)CC1	4.07
NC(=O)C1CCCc2c1[nH]c1ccc(Cl)cc21 (stereo not given)	-2.04
CC1(C)CC[C@]2(C(=O)O)CC[C@]3(C)C(=CCC4[C@@]5(C)CC[C@@H](O)C(C)(C)C5CC[C@]43C)C2C1 (stereo not given in full)	-1.9
CC1(C)CCC(C)(C)c2cc(C(=O)Nc3ccc(C(=O)O)cc3)ccc21	-9.74
CC(C)n1cnc2c(NCc3ccccc3)nc(NCCO)nc21	0.237
CCC[C@H](N[C@@H](C)C(=O)N1[C@H](C(=O)O)C[C@@H]2CCCC[C@@H]21)C(=O)OCC	-1.48
CC(NCCC(c1ccccc1)c1ccccc1)c1ccccc1 (stereo not given)	-8.8
O=C(O)c1ccc2c(c1)nc(Nc1cccc(Cl)c1)c1ccncc12	9.47
C#C[C@]1(O)CC[C@H]2[C@@H]3CCC4=Cc5oncc5C[C@]4(C)[C@H]3CC[C@@]21C	-4.38
CCOC(=O)N[C@@H]1CC[C@@H]2[C@@H](C1)C[C@H]1C(=O)O[C@H](C)[C@H]1[C@H]2/C=C/c1ccc(-c2cccc(F)c2)cn1	5.58
C/C=C/c1ccc2c(c1)O[C@@H](CN(C)C(=O)c1ccccc1)[C@@H](C)CN([C@@H](C)CO)S2(=O)=O	-5.32
Cc1nn(C)c2nc(NNC(=O)Nc3cc(Cl)nc(Cl)c3)cc(C(C)C)c12	7.42
Cc1ccc(S(=O)(=O)OCC(=O)Nc2ccc(C(=O)O)c(O)c2)cc1	-2.63
O=C(O[C@@H]1Cc2c(O)cc(O)cc2O[C@@H]1c1cc(O)c(O)c(O)c1)c1cc(O)c(O)c(O)c1	-2.7
O=C(Nc1ccncc1)c1cc([N+](=O)[O-])ccc1Cl	5.38
CCCCCc1c2c(cc(O)c1C(=O)O)OC(=O)c1c(cc(OC)cc1C(=O)CCCC)O2	2.35
CC1(C)CCC(c2ccc(Cl)cc2)=C(CN2CCN(c3ccc(C(=O)NS(=O)(=O)c4ccc(N[C@H](CCN5CCOCC5)CSc5ccccc5)c(S(=O)(=O)C(F)(F)F)c4)cc3)CC2)C1	4.31
O=C(CCCCCCC(=O)Nc1ccccc1)NO	-0.801
CC1(C)C(=O)C=CC2(C)C1C=CC1(C)C2CCC2(C)C(c3ccoc3)OC(=O)C3OC312 (stereo not given)	-1.04

Same assay, conditions: 5 µM; 24 h; macrophage state: M2-polarized (IL-4 + IL-13), cytokines present during treatment

Compound	cell shape (Z-score)
N=C(NCCCCCCNC(=N)NC(=N)Nc1ccc(Cl)cc1)NC(=N)Nc1ccc(Cl)cc1	-10.6 and -7.15
COc1cc(C=O)cc2c1[nH]c1ccccc12	-3.04
O=C1c2ccccc2-c2nc3nonc3nc21	-2.4
CNCCC(Oc1ccc(C(F)(F)F)cc1)c1ccccc1 (stereo not given)	7.81
CC(=O)O[C@@H]1C[C@H]2C(C)(C)C(=O)C=C[C@]2(C)[C@H]2CC[C@@]3(C)[C@H](c4ccoc4)OC(=O)[C@H]4O[C@]43[C@@]21C	-8.96
CC(=O)OCC(=O)[C@@]1(O)[C@H](OC(C)=O)C[C@H]2[C@@H]3CCC4=CC(=O)C=C[C@]4(C)[C@@]3(F)[C@@H](O)C[C@@]21C	-9.46
CC[C@@]1(O)C(=O)OCc2c1cc1n(c2=O)Cc2cc3c([N+](=O)[O-])cccc3nc2-1	-14.4
Oc1ccc(/C=C/c2cc(O)cc(O)c2)cc1	-0.6
CCCS(=O)(=O)Nc1ccc(F)c(C(=O)c2c[nH]c3ncc(-c4ccc(Cl)cc4)cc23)c1F [Vemurafenib]	-1.16
O=C(O)Cc1nn(Cc2ccc(Br)cc2F)c(=O)c2ccccc12	-1.61
COC(=O)Nc1nc2cc(Sc3ccccc3)ccc2[nH]1	-6.87
COCCCOc1ccnc(C[S+]([O-])c2nc3ccccc3[nH]2)c1C (stereo not given)	1.52
COc1cc2c(cc1-c1coc3c4c(ccc3c1=O)OC(C)(C)C=C4)OCO2	-5.25
CC(=O)O[C@H]1C(=O)[C@@]2(C)[C@H]([C@H](OC(=O)c3ccccc3)[C@]3(O)C[C@H](OC(=O)[C@H](O)[C@@H](NC(=O)c4ccccc4)c4ccccc4)C(C)=C1C3(C)C)[C@]1(OC(C)=O)CO[C@@H]1C[C@@H]2O	-14.3 and -18.7
C[C@H]1CN([C@@H](C)CO)C(=O)Cc2cc(NC(=O)CCC(F)(F)F)ccc2O[C@H]1CN(C)S(=O)(=O)c1ccc(Cl)cc1	-11
Cc1cc(C(C)(C)CC(C)(C)C)ccc1OCCOCC[N+](C)(C)Cc1ccccc1	-3.9
COC(=O)C[C@@H]1C(C(=O)O)=CO[C@@H](O[C@@H]2O[C@H](CO)[C@@H](O)[C@H](O)[C@H]2O)/C1=C\COC(=O)/C=C/c1ccccc1	-7.78
CC(C)C1C2CCC(C2)C1N (stereo not given)	-1.17
CN1c2ccccc2C(=O)N2CCc3c([nH]c4ccccc34)[C@@H]21	-7.76
